Only some compounds are listed: those with a hit (about 7.8% of all), similar ones and a draw of the others.
LASV entry inh = qHTS for Inhibitors of binding or entry into cells for Lassa Virus | Lassa virus pseudotype entry inhibition, cell reporter | Potency, µM (titrated, usually from 37.9 µM), for inactives: at the highest dose activity change, negative = inhibition, usual class: inhibitors | 300,000 compounds, 1.2% hits; calls by dose curve; tested in HEK293 cells; further: potency means the concentration at half of the fitted maximal effect; nearly all actives have a fitted effect of over 50% in size
HCV inhibitor = qHTS Assay for Inhibitors of Hepatitis C Virus (HCV). Huh7.5.1 HCVcc-Cre infection, luciferase reporter, 44 h. Potency, µM (highest dose often 41.8 µM), without a hit: at the top dose activity change, negative = inhibition, hits mostly inhibitors. 340,000 compounds, 3.4% hits. AID 651820, 2012; active means well fitted inhibition curve with a large enough effect; inconclusive means small, poorly fitted or top-dose-only effect, or another doubt; inactive means no such curve, though single readings can be large or run the other way; further: potency means the concentration at half of the fitted maximal effect
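Compounds are dispensed onto cells plated 4 h earlier at 1,000 per well, with HCVcc-Cre virus (about 0.5 moi) added next. Following 44 h of culture, luminescent signal is measured for 15 sec after 15 min with substrate at room temperature.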
VACV mCherry inh = qHTS for Stage-Specific Inhibitors of Vaccinia Orthopoxvirus: mCherry Reporter Primary qHTS | Vaccinia virus mCherry reporter infection, fluorescence | Potency, µM (top dose mostly 36.5 µM), inactives show at the highest dose activity change, negative = inhibition, actives largely listed as inhibitors | 310,000 compounds, 0.63% hits; calls by dose curve; tested in A549 cells; further: potency means the concentration at half of the fitted maximal effect; nearly all actives have a fitted effect of over 35% in size
Vaccinia Venus = qHTS for Stage-Specific Inhibitors of Vaccinia Orthopoxvirus: Venus Reporter Primary qHTS | AID 720580, 2013 | Vaccinia virus Venus reporter expression, fluorescence | 330,000 compounds, 0.46% hits | Potency, µM (top dose mostly 36.5 µM), for inactives: top-dose activity change, negative = inhibition, actives largely listed as inhibitors; calls by dose curve; tested in A549 cells; further: potency means the concentration at half of the fitted maximal effect; nearly all actives have a fitted effect of over 30% in size
HCMV antiviral = qHTS Assay for inhibitors of the human cytomegalovirus (HCMV); AID 1259415, 2018; activity change, negative = inhibition, % at 57.5 µM; HFF cells, HCMV-luciferase reporter, 72 h; active compounds read low; 410,000 compounds, 4.5% hits; in the data active means activity change below about -60%; inconclusive means no clear call, values can overlap the other calls; inactive means above about -39%
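HFF cells seeded 16 h at 37C, treated with compounds, infected with luciferase-reporter HCMV at MOI 1 PFU/cell; luciferase read at 72 h post infection, normalized to buffer-only and Salinomycin controls.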
Marburg entry inh = qHTS for inhibitors of binding or entry into cells for Marburg Virus; 300,000 compounds, 1.8% hits; Potency, µM (titrated, usually from 37.8 µM), for inactives: at the highest dose activity change, negative = inhibition, actives largely listed as inhibitors; Marburg virus pseudotyped entry inhibition, cell reporter; calls by dose curve; tested in HEK293 cells; further: potency means the concentration at half of the fitted maximal effect
* hit, by the source's call; i = inactive; ? = inconclusive; . = not tested or not shown; ! = not confirmed by another sample; [ ] = another dose, or the depositor's remark. On the % scale 0 is the no-effect control and ±100 the full control effect.

SMILES	LASV entry inh	HCV inhibitor	VACV mCherry inh	Vaccinia Venus	HCMV antiviral	Marburg entry inh
CCCC(=O)NC(c1cccs1)c1cc([N+](=O)[O-])c2cccnc2c1O (centres undefined)	?	?	?	-26%	-99*	?
CCc1ccc(C(=O)c2cn(CC(=O)Nc3ccc4c(c3)OCO4)c3cc(OC)c(OC)cc3c2=O)cc1	6%[46.1 µM]	.	-1%	-23%	?	1%[46.1 µM]
C=C1NN(CC2CC2)C(=O)N1c1ccc(OCc2ccccc2)cc1	.	.	-26%	-14%	.	.
COc1cc(/C=N\n2nnnc2N)ccc1O	.	.	.	.	.	10%
CC(C)N1CC=C(c2c[nH]c3ccccc23)CC1	?	?	.	?	-67*	7%
CCC1CN(CCNC(=O)c2cn3cc(C)ccc3n2)Cc2cc(OC)ccc2O1 (centres undefined)	.	.	-28%	-21%	.	.
CC[N+]1(CC(=O)c2ccc(Br)cc2)CCCCC1	.	.	-20%	-16%	.	.
Cc1ccccc1NS(=O)(=O)c1ccc(C(=O)NCC2(N3CCOCC3)CCCCC2)cc1	.	-26%	.	.	-6	.
Cc1cc(C(=O)N/N=C/c2cc(Br)ccc2OC(=O)c2ccc(Br)cc2)n[nH]1	.	2%	.	.	.	-5%
CCc1nnc(NC(=O)CSc2ccc(-c3nc4ccccc4[nH]3)cn2)s1	?	-1%	?	1%	-94*	25%
C=CCNCCCCOc1cccc(Br)c1	-2%	-20%	-29%	-16%	31	13µM*
CCNC(=O)N1CCN(CCCC(c2ccc(F)cc2)c2ccc(F)cc2)CC1	?	?	i	-22%	-79*	10µM*
COc1ccc(C(=O)N2c3nc(-c4ccco4)nn3C3(CCCCC3)[C@@H]3CCCC[C@@H]32)cc1OC	-4%[46.1 µM]	.	-4%	-3%	-12	-27%[46.1 µM]
Cc1sc(N)nc1-c1ccc2c(c1)OCCO2	.	14%	.	.	31	.
CCOc1ccccc1NC(=O)c1cc2c(Cl)nc3ccccc3c2s1	-3%[46.1 µM]	.	8%	13%	1	-2%[46.1 µM]
COC(=O)[C@@]1(C#N)CC(=O)N([C@@H](CO)c2ccccc2)[C@H]1c1ccccc1	.	.	.	.	-6	.
O=c1oc2ccccc2cc1-c1cn2cc(Cc3ccc(Br)cc3)sc2n1	-1%[46.1 µM]	.	-19%	-18%	19	?
COc1ccc2[nH]c(C(=O)N3CCc4ccccc4C3)c(C)c2c1	.	11µM*	.	.	-37	.
COc1ccc(Cl)cc1NS(=O)(=O)c1cc(Br)cc2c1N(C(=O)C1CC1)CC2	2%[46.1 µM]	.	-9%	-5%	3	22%[46.1 µM]
CC1CCCCN1S(=O)(=O)c1ccc(C(=O)N(CCCN(C)C)c2nc3cc4c(cc3s2)OCO4)cc1 (centres undefined)	-5%	-6%	-16%	-20%	-70*	?
Cc1cccc(/C=C2/Sc3ccc(C(=O)NCCCN4CCOCC4)cc3NC2=O)c1	.	.	.	.	-31	.
Nc1ccccc1N1C(=O)c2ccccc2C1=O	.	.	.	.	12	.
COc1ccc(NC(=O)c2sc3nc4c(cc3c2N)CN(Cc2ccccc2)CC4)c(OC)c1	-3%[46.1 µM]	.	-3%	-10%	-95*	-3%[46.1 µM]
COc1ccc2sc(N(Cc3cccnc3)C(=O)c3ccc4c(c3)OCCO4)nc2c1	?	.	-19%[7.34 µM]	-20%[7.34 µM]	-90*	.
COc1cc2cc(CN(CCc3ccccc3C)C(=S)NCCCN(C)C)c(=O)[nH]c2cc1OC	?	?	-10%	-19%	-36	?
SMILES	LASV entry inh	HCV inhibitor	VACV mCherry inh	Vaccinia Venus	HCMV antiviral	Marburg entry inh
Cc1ccc(C(CC(=O)Nc2ccc(F)c(Cl)c2)N2Cc3ccccc3C2=O)cc1 (centres undefined)	4%[46.1 µM]	.	2%	-4%	-104*	.
CCc1ccc(-c2cn(-c3nc(C)cc(C)n3)c(=N)o2)cc1	16µM*	22µM*	.	.	-101*	?
O=C(/C=C/c1ccccc1[N+](=O)[O-])Nc1cccc(S(=O)(=O)NC2=NCCCCC2)c1	.	3.2µM*	i	-17%	1	.
Cc1ccc(-c2nn(C)c(=O)c3ccccc23)cc1CNC(=O)/C=C/c1ccccc1	21µM*	-53%	-14%	-17%	-14	?
CCn1c(SCC(=O)Nc2ccc3c(c2)oc2ccccc23)nnc1-c1ccc(N)cc1	?	11µM*	.	.	?	-30%
CCOC(=O)C(C(=O)OCC)C(C(=O)OCC)N1CCOCC1 (centres undefined)	11%	?	i	0%	-105*	?
CCn1nc(NC(=O)c2ccco2)c2cc3cc(C)ccc3nc21	-30%	?	?	-30%	4	?
Cc1cc(/C=C2\SC(=O)N(C)C2=O)c(C)n1-c1ccc(O)cc1	.	?	.	.	-69*	.
CC1CCCCN1Cc1c(O)ccc2c(=O)c(-c3ccccc3)coc12 (centres undefined)	-5%	?	-11%	-6%	-69*!	?
COc1ccc(Cn2c(=O)oc3ccccc32)cc1OC	.	.	-14%	-27%	-33	.
CCn1nnc2cc(C(=O)Nc3ccc(OC)cc3)ccc21	14%[46.1 µM]	.	-4%	3%	23	.
CC1CCC(C(C)C)C(OC(=O)Cn2c(-c3ccc(Br)cc3)[n+](C)c3ccccc32)C1 (centres undefined)	?	?	11µM*	13µM*	-99*	?
CCOc1ccc(NC(=O)c2cc3c(C)nn(-c4ccccc4)c3s2)cc1	-2%[46.1 µM]	.	?	?	-66*	12%[46.1 µM]
CCNC(=O)OC1CNC(C#Cc2cc3ncnc(Nc4ccc(OCc5cccc(F)c5)c(Cl)c4)c3s2)C1 (centres undefined)	7.9µM*	.	.	.	.	.
CC(=NCc1ccc(F)cc1)c1c(O)n(C)c(=O)n(C)c1=O	-5%	-13%	.	.	-25	0.33µM*
COc1ccc(Cl)c2sc(N(Cc3cccnc3)C(C)=O)nc12	?	13µM*	i	-13%	-24	8%[46.1 µM]
Clc1ccc(OCCn2c(-c3ccco3)nc3ccccc32)cc1	8%	-22%	.	.	-75*	-16%
Cc1ccc(NC(=O)Cn2c(-c3nonc3N)nc3ccccc32)cc1Cl	?	.	-4%	-10%	70	?
NC(=O)C1CCN(CC(=O)c2c[nH]c3ccc(F)cc23)CC1	10%	13%	-11%	-1%	6	5%
CC1CCCCN1c1nc(-c2ccncc2)nc2ccccc12 (centres undefined)	-10%	10µM*	-5%	-18%	-33	?
